Experimental data from the supplement of paper PMC6555819.

Tests used:
Test in all cases: PBM binding z-score (relative to random genomic background probes); higher = stronger binding; sequences stand for … in GC…GCGATTGACAGCGTAGAATGAAGG
[1] = test system: FXR:RXRa (NR concentration 270 nM, RXRa partner concentration 90 nM)
In short: (§1)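 Random background probes are the reference for binding z-scores. These scores derive from regression-normalized fluorescence on custom Agilent 4×180K protein-binding microarrays incubated 1 h with ligand-free nuclear receptor dimers. Binding was detected with antibodies against each partner (one per run).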

[2] = test system: LXRa:RXRa (NR concentration 270 nM, RXRa partner concentration 90 nM)
In short: as §1

[3] = test system: LXRa homodimer (NR concentration 270 nM)
In short: as §1

[4] = test system: LXRb:RXRa (NR concentration 270 nM, RXRa partner concentration 90 nM)
In short: as §1

[5] = test system: LXRb homodimer (NR concentration 270 nM)
In short: as §1

[6] = test system: PPARa:RXRa (NR concentration 270 nM, RXRa partner concentration 90 nM)
In short: as §1

[7] = test system: PPARg:RXRa (NR concentration 180 nM, RXRa partner concentration 90 nM)
In short: as §1

[8] = test system: PPARg:RXRa 270nM:90nM, anti-RXR (NR concentration 270 nM, RXRa partner concentration 90 nM)
In short: as §1

[9] = test system: PPARg:RXRa 30nM:10nM, anti-RXR (NR concentration 30 nM, RXRa partner concentration 10 nM)
In short: as §1

[10] = test system: PPARg:RXRa 90nM:30nM, anti-RXR (NR concentration 90 nM, RXRa partner concentration 30 nM)
In short: as §1

Sequence	PBM binding z-score [1]	PBM binding z-score [2]	PBM binding z-score [3]	PBM binding z-score [4]	PBM binding z-score [5]	PBM binding z-score [6]	PBM binding z-score [7]	PBM binding z-score [8]	PBM binding z-score [9]	PBM binding z-score [10]
AGTACAGGGTCATCGTAGGCCAGAGTACGCACAG	7.3	5.7	0.868	4.07	1.05	5.87	6.41	5.7	2.18	4.41
GGAACGAGGGCAAAATTGATAGCATCTGTCGACG	0.343	0.168	-0.325	0.129	-0.58	1.03	1.22	1.52	0.191	0.732
CCTCGGAGGACAACAGTAGGTCAGAGCTGCCAGA	0.249	0.959	1.04	0.175	-0.765	1.37	0.475	0.552	-0.754	0.0572
TCTTGTAGATCAACAGGAGGTAAAGAAAGATCGA	-0.194	-0.0725	-0.569	-0.104	-0.41	0.461	0.106	1.19	2.4	1.96
TCATAGAGGTAAAAGGTGAAAGTCGGTGTGGTAA	1.97	1.96	-0.0856	2.03	-0.828	4.69	6.33	6.66	5.72	7.33
ACTATTAGTTGAGACGAGGGCATCCGATAGGTTG	0.433	-0.0452	0.0875	-0.216	0.112	0.0329	0.689	-0.118	0.0451	0.0642
TCTATTAGTTGATTAGGCCAACCGAAACAGCGGA	0.75	0.591	0.444	0.663	0.882	0.722	0.22	2.07	3.98	3.02
ACAGACAGGTTATGAAGGTAACTCAGGCTATCAT	0.409	0.85	0.14	0.672	0.2	1.21	0.876	0.402	-0.0537	0.403
CGTCCAAGGTCATAGGAGGTCAGCGAAGACAGAT	7.87	7.84	5.46	6.23	1.15	6.44	6.36	5.99	2.57	4.9
AGAACGACGGCACGCTGAGTTGATAGCAGAGTAG	-0.194	-0.427	-0.906	-0.149	-1.06	-0.667	0.557	-0.503	-0.345	-0.753
TCTTGTAGATCAACAGGTGGTTAAGAAAGATCGA	-0.0557	0.0664	-0.0924	-0.247	-0.293	0.436	-0.255	1.22	2.58	1.8
CCGCCTGGGGCAAGGTTACCATAACGCACAGCCA	0.284	0.783	-0.315	0.56	-1.07	1.21	0.654	0.637	-0.339	0.253
CCTATTAGATGACCATAAGGGCAACCGAAGCTCG	0.824	0.35	0.303	0.273	0.565	0.419	0.753	0.324	0.147	0.0156
GCTGCTAGGTCAACAGATGGTCAGCTAAAGCTCG	3.13	2.22	-0.297	1.37	-0.198	2.99	2.43	2.5	0.277	1.86
CCTTACGGGTCACTCCAGGTTGTAGCATCGGAGT	4.5	6.32	0.477	3.72	0.0911	4.42	2.92	3.54	0.72	2.5
CCTAGCAGGCCAGGGTCTCTCAAGCATTTCGCTT	-0.78	-0.742	-0.767	-0.956	-1.15	-0.63	-0.954	-0.991	-1.16	-1.4
TAGTCTAGGTCATGGGCCAGTATACCACGCGAAC	4.42	3.68	1.27	2.58	1.74	4.88	7.25	6.37	3.68	6
CCTACTGGGCTAAAGGTCATTGATTCCAATGCTC	4.68	4.85	4.14	4.48	0.6	6.09	11.2	9.38	9.13	10.4
TCTTGTAGATCAAGCAGGTTAAGAAAGCCTGAGT	0.0308	0.414	-0.381	0.385	-0.415	0.741	-0.57	1.21	2.46	1.7
GGAACGAGGGCATTCGAGTTGATAGCGTGGCGAT	1.41	1.5	-0.572	-0.00424	-0.698	1.35	0.634	0.67	-0.488	0.214
GCTATTAGTTGTAAGGGCAACCGAATGATTCTCG	0.301	0.305	0.235	0.38	-0.00961	0.472	0.397	0.63	0.129	0.634
ATACCAAGGTGATCTTGAGGTCGTTGATACTAAC	2.36	2.49	1.86	1.92	0.411	1.91	0.527	0.843	-0.161	0.624
ACTATTAGTTGAGACGAGGGCACCCGATAGGTTG	0.0849	0.0854	-0.0764	0.0614	0.318	0.202	0.813	0.197	0.108	0.163
